What all share (test): log2 fold change, soluble protein after heating vs DMSO (PISA); higher = thermal stabilisation; K562 lysate, 10 uM; active = over 0.2 and 3.5 SD of the protein, either way, in both replicates (recomputed)
Compound in test [1]: C1=CC=C(C=C1)[C@H](COC2=CC3=C(C=C2)NC(=O)N3)NC(=O)C4=CC=CN(C4=O)CC5=CC(=C(C=C5)F)F
The method, boiled down:
(§1)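 Values give the log-two fold change in thermal stability against solvent controls, from duplicates. Crude K562 extract at 1 mg/mL protein, made by dounce homogenisation in PBS pH 7.4 with 1 mM MgCl2, was treated with 10 μM compound for 30 min. After 3 min heating across 48°C-58°C, aliquots were pooled, adjusted to 0.5% NP-40 at 4°C and centrifuged at 21,000xg for 90 min. The supernatant was measured by TMTpro 16plex LC-MS/MS with channel sums equalised.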

Compound in test [2]: CC1=C(SC2=C1C(=N[C@H](C3=NN=C(N32)C)CC(=O)N)C4=CC=C(C=C4)Cl)C
The method, boiled down: as §1

Compound in test [3]: CC1=C2C(=CC=C1)N=C(N(C2=O)C3=CC=CC=C3C)CN4C=NC5=C(N=CN=C54)N
The procedure, abridged: as §1

Compound in test [4]: Cc1sc2c(c1C)C(c1ccc(Cl)cc1)=N[C@@H](CC(=O)OC(C)(C)C)c1nnc(C)n1-2
The method, boiled down: as §1

Compound in test [5]: c1ccc([C@@H]2C[C@H]2NC2CCNCC2)cc1
The procedure, abridged: as §1

Of roughly 8,800 targets only a part is listed; those with a hit were picked by preference. About 0.5% of all pairs of compound and target were hits. Unmarked numbers belong to inactive results.

Sequence of UniProt Q53EL6 (Q53EL6 whole entry, looked up): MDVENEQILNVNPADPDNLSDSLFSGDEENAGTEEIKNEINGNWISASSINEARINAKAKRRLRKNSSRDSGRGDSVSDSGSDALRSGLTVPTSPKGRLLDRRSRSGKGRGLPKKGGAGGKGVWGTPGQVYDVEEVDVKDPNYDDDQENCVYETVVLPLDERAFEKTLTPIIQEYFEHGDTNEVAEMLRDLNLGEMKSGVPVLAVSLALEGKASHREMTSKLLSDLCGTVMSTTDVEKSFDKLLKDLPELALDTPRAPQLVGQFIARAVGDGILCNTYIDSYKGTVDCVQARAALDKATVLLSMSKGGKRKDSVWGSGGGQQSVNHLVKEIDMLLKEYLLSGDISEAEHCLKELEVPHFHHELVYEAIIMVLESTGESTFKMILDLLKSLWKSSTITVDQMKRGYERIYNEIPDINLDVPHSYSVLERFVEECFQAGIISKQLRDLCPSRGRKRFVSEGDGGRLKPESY
Sequence of UniProt O95336 (O95336 whole entry, looked up): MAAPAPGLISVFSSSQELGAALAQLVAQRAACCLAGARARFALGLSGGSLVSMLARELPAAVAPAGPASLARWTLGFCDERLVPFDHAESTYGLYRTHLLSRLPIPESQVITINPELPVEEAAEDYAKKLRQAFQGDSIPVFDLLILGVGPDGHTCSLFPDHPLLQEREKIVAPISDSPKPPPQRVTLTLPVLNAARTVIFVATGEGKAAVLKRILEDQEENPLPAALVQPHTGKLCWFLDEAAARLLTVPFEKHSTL
Sequence of UniProt O14744 (O14744 whole entry, looked up): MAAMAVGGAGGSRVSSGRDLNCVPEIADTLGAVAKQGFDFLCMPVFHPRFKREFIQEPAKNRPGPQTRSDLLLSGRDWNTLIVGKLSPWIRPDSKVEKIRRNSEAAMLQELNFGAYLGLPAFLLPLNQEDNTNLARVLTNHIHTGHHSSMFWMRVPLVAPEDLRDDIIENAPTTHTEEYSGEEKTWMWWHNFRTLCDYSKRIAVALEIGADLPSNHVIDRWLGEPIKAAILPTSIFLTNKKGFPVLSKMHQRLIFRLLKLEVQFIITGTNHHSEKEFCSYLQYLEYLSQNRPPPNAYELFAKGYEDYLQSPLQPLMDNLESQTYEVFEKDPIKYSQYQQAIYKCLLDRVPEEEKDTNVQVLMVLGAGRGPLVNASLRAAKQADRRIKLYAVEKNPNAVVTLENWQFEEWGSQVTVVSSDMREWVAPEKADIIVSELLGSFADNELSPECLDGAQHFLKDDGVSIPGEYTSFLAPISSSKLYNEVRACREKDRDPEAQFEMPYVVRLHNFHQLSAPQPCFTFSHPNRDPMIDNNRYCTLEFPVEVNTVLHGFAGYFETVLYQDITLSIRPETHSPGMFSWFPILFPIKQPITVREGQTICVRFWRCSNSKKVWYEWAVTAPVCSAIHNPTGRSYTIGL
Sequence of UniProt P42338 (P42338 whole entry, looked up): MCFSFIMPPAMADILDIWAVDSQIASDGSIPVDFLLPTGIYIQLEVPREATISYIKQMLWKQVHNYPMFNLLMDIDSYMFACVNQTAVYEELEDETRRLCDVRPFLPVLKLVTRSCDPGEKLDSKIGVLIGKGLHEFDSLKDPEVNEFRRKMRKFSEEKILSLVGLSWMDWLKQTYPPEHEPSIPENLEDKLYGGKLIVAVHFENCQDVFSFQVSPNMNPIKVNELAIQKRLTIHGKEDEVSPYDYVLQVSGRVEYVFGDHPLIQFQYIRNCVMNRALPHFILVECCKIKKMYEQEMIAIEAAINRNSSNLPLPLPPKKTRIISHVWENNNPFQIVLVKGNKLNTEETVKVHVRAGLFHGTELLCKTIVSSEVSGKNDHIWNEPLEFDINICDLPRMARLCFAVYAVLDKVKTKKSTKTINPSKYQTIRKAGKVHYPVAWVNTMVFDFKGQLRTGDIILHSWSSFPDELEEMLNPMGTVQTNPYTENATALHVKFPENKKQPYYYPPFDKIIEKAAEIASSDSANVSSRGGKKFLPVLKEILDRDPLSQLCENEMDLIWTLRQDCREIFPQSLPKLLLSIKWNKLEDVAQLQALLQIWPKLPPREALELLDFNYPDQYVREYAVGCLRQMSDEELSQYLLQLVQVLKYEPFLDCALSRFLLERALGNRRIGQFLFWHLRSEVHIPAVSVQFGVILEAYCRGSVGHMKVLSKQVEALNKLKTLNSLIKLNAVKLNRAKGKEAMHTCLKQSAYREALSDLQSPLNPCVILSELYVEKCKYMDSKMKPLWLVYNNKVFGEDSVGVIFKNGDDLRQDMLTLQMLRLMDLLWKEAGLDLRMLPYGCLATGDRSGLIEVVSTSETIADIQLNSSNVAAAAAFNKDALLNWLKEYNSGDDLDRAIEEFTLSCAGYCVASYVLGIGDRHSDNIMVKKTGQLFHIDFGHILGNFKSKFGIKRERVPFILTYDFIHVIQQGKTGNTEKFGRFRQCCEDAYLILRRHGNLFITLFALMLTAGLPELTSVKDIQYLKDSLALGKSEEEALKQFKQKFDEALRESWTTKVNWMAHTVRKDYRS
Sequence of UniProt Q93100 (Q93100 whole entry, looked up): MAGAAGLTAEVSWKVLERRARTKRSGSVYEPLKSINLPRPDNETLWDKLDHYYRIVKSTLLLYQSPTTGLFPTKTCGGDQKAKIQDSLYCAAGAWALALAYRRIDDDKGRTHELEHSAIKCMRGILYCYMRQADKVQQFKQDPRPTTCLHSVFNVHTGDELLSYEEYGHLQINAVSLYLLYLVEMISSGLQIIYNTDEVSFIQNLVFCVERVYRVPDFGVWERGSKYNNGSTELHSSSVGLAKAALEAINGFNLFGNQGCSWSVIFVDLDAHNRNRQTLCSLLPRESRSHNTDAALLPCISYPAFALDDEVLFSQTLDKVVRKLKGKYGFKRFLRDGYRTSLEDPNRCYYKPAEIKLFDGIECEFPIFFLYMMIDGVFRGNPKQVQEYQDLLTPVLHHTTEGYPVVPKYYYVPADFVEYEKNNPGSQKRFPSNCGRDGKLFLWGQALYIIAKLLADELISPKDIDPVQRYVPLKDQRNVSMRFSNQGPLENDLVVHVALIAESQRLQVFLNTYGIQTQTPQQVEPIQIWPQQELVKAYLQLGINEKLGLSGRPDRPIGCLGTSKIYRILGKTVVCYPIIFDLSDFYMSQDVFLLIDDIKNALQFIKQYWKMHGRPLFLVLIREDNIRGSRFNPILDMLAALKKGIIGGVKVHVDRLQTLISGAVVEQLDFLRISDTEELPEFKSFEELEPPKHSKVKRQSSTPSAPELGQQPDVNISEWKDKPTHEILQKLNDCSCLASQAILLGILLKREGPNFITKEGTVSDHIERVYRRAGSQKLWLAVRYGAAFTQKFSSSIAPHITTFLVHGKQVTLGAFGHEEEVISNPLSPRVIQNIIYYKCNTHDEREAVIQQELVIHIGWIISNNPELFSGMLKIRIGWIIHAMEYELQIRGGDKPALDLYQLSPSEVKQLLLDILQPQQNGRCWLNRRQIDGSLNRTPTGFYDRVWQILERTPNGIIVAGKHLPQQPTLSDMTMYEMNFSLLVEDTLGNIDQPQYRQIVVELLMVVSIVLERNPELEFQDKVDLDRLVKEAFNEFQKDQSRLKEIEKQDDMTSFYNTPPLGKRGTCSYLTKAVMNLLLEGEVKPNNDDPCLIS
Sequence of UniProt Q99541 (Q99541 whole entry, looked up): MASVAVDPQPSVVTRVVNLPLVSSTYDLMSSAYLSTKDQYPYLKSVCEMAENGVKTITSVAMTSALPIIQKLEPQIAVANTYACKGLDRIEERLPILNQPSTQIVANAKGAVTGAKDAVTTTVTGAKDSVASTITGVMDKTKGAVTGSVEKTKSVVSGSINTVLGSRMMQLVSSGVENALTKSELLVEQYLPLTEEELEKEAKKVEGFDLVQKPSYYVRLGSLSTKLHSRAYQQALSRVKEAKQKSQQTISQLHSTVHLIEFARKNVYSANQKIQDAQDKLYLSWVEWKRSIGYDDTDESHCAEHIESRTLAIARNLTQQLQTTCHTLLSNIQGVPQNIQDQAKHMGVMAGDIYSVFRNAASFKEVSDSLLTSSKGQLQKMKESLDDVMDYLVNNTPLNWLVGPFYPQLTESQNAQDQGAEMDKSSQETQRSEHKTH
Sequence of UniProt Q96I23 (Q96I23 whole entry, looked up): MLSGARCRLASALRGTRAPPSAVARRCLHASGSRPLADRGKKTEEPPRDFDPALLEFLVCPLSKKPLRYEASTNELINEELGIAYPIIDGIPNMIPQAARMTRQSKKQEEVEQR
Sequence of UniProt O00408 (O00408 whole entry, looked up): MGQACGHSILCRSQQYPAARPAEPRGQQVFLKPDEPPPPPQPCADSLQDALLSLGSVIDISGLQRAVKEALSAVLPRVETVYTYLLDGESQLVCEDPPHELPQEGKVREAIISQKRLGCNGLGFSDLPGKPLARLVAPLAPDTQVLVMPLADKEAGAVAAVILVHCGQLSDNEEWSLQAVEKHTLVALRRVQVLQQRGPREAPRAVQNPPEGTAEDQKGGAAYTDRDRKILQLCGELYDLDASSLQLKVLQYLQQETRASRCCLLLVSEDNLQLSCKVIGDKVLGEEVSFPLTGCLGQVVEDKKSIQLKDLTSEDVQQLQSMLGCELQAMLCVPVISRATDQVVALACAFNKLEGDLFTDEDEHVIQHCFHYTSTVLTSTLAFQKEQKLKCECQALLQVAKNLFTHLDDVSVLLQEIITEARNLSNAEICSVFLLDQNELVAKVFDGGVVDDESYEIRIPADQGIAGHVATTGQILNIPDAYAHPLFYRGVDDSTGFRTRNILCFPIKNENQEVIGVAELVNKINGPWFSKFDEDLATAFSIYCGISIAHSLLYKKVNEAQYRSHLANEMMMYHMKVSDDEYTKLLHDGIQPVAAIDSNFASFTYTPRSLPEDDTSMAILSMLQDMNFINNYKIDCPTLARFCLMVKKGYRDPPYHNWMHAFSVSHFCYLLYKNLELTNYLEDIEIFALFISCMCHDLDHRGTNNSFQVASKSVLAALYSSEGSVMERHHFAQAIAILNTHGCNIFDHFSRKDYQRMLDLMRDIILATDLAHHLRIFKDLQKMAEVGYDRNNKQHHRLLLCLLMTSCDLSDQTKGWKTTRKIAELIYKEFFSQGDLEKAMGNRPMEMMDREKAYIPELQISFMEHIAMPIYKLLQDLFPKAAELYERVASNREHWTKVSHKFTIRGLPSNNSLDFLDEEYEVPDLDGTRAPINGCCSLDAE

Take PHKB isoform 3 (UniProt Q93100): the log2 fold change in test [1] was 0.015; in test [2] it was 0.011; in test [3] it was 0.042; in test [4], -0.012; in test [5], -0.066.

On to PYURF (UniProt Q96I23), for which the log2 fold change is 0.03 in test [1]; 0.048 in test [2]; 0.126 in test [3]; 0.007 in test [4]; -0.091 in test [5].

On to PGLS (UniProt O95336), for which the log2 fold change was -0.063 in test [1]; -0.06 in test [2]; 0.094 in test [3]; -0.04 in test [4]; 0.095 in test [5].

Turning to PDCD4 (UniProt Q53EL6), the log2 fold change in test [1] was -0.026; in test [2] it was 0.005; in test [3], -0.007; in test [4], 0.002; in test [5] it was 0.001.

For PDE2A (UniProt O00408), the log2 fold change in test [1] was 0.012; in test [2] it was 0.067; in test [3], 0.163; in test [4] it was 0.039; in test [5], 0.

As to PRMT5 (UniProt O14744), the log2 fold change in test [1] was -0.01; in test [2], 0.031; in test [3] it was 0.006; in test [4], -0.013; in test [5], 0.002.

On to PIK3CB (UniProt P42338), for which the log2 fold change was -0.066 in test [1]; -0.054 in test [2]; 0.518 (active) in test [3]; -0.049 in test [4]; -0.033 in test [5].

As to PLIN2 (UniProt Q99541), the log2 fold change was -0.138 in test [1]; 0.015 in test [2]; 0.021 in test [3]; -0.018 in test [4]; 0.014 in test [5].

For PI4K2B (UniProt Q8TCG2), the log2 fold change in test [1] was -0.033; in test [2], 0.048; in test [3], 0.074; in test [4], 0.068; in test [5], 0.077.

Source of the values: the supplement of paper PMC10849652.
